NPC1 prom act – qHTS Assay for NPC1 Promoter Activators; Huh7 NPC1 promoter luciferase reporter, 24 h; Potency, µM (titrated, usually from 9.22 µM), for inactives: at the top dose activation, usual class: activators; 2.4% of 320,000 active; AID 485313, 2010; further: % of control where 0% means no effect; nearly all actives have a fitted effect of over 60% in size
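Luminescence from an NPC1 promoter-driven luciferase reporter in stably transfected Huh7 cells was measured after 24 h compound treatment at 37 °C, followed by 10 min ambient incubation with luciferase detection reagent.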
Luc counter – Counterscreen for Luciferase (Kinase-Glo TM) Inhibition; Luciferin 4-monooxygenase (Photuris pensylvanica), Q27757; Kinase-Glo luciferase, ATP luminescence, 8 min; Potency, µM (highest dose often 38.3 µM), without a hit: at the highest dose activity change, negative = inhibition, actives largely listed as inhibitors; 0.28% of 200,000 active; further: on the % scale 0 is the no-effect control and ±100 the full control effect; nearly all actives have a fitted effect of over 60% in size
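Compound is pinned into ATP-containing buffer (10 uM ATP, imidazole pH 7.2, 7 mM MgCl2). Kinase-Glo luciferase reagent is then added. Light output is recorded following an 8-min room-temperature incubation.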
SMN2 splice enh – qHTS Assay for Enhancers of SMN2 Splice Variant Expression; HEK293 SMN2-luciferase splicing reporter, luminescence, 30-36 h; Potency, µM (titrated, usually from 46.1 µM), for inactives: top-dose activity change, positive = activation, hits mostly activators; 2.8% of 210,000 active; AID 1458, 2008; further: % of control where 0% means no effect; nearly all actives have a fitted effect of over 55% in size
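HEK293 cells carry an SMN2 […]–luciferase reporter in which exon 7 inclusion puts luciferase in frame. Cells were plated 10-12 h before compound addition, then incubated 30-36 h at 37C. ONE-Glo luminescence was read; sodium butyrate at 4.5 mM final served as control.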
ELG1 genotox – qHTS screen for small molecules that induce genotoxicity in human embryonic kidney (HEK293T) cells expressing luciferase-tagged ELG1; HEK293T ELG1-luciferase reporter, luminescence, 16 h; Potency, µM (highest dose often 46 µM), for inactives: at the highest dose activity change, positive = activation, usual class: activators; 1.3% of 330,000 active; AID 504466, 2011; further: % of control where 0% means no effect; nearly all actives have a fitted effect of over 60% in size
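HEK293T cells expressing luciferase-tagged ELG1 were treated with compound or DMSO for 16 hr at 37°C. Luciferase activity was then read after 30 min with ONE-Glo at room temperature; rising signal flags genetic stress.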
FLuc modulator – qHTS profiling assay for firefly luciferase inhibitor/activator using purifed enzyme and Km concentrations of substrates (counterscreen for miR-21 project). Luciferin 4-monooxygenase (Photinus pyralis), P08659. purified FLuc, Km substrates, luminescence inhibition. Potency, µM (highest dose often 57.5 µM), inactives show top-dose activity change, negative = inhibition, most hits filed as inhibitors. 6.9% of 360,000 active;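 further: plate controls were vehicle for no effect and reference inhibitor for full effect; nearly all actives have a fitted effect of over 55% in size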
Target sequence (P08659 whole entry, looked up): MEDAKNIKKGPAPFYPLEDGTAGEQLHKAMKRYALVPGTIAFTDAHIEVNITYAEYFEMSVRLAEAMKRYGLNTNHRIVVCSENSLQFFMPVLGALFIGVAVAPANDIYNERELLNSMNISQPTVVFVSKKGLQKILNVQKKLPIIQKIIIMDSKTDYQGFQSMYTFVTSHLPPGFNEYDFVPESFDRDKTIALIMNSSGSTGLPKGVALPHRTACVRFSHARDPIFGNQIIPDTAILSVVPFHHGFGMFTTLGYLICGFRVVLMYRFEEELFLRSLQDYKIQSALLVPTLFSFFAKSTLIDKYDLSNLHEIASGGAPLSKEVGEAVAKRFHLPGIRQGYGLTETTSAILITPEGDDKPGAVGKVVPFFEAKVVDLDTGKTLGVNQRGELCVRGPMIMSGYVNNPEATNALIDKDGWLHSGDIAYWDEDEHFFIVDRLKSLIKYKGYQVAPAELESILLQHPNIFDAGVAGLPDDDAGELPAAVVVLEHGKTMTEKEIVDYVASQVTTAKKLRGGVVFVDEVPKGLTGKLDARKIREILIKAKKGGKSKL
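Purified P. pyralis luciferase, 10 nM final, with Km-level 10 uM D-luciferin and 10 uM ATP in 50 mM Tris acetate pH 7.5, 10 mM Mg acetate, 0.01% Tween-20, 0.05% BSA; 6-point qHTS titration about 60 µM downward; luminescence read.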
Rab9 promoter act – qHTS Assay for Rab9 Promoter Activators; 2.8% of 320,000 active; Huh7 Rab9 promoter-luciferase reporter, luminescence, 24 h; Potency, µM (top dose mostly 9.22 µM), without a hit: at the highest dose activation, negative = inhibition, hits mostly activators; AID 485297, 2010; further: % of control where 0% means no effect; nearly all actives have a fitted effect of over 60% in size
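Huh7 cells stably carrying Rab9 promoter–luciferase reporter, plated 1500 cells/well, compound added after 2 h and incubated 24 h at 37 °C; luciferase luminescence then read after 10 min with detection reagent.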
Starred values were filed as active, the others as inactive; [ ] = another dose, or the depositor's remark. Only some compounds are listed: those with a hit (about 7.4% of all), similar ones and a draw of the others. The call rests on the fitted dose curve; in most records, active means well fitted curve in the direction sought with a large enough effect; inconclusive means small, poorly fitted or top-dose-only effect, or another doubt; inactive means no such curve, though single readings can be large; an effect the other way counts as inactive or inconclusive. Potency means the concentration at half of the fitted maximal effect.

Screening O=C(COc1ccc(Cl)cc1)Nc1cccc(-c2ccc(N3CCOCC3)nn2)c1 returned NPC1 prom act 3.16µM*, ELG1 genotox 2.06µM*, FLuc modulator 1.35µM* and Rab9 promoter act 1.58µM*.
Screening O=C(c1ccc(F)cc1)c1cnc(Nc2ccccc2)s1 returned NPC1 prom act 2µM*, Luc counter -3.0%, ELG1 genotox inconclusive, FLuc modulator 0.601µM* and Rab9 promoter act 1.26µM*.
CSc1nc2ccc3nc(NC(=O)c4cccs4)sc3c2s1 was read as NPC1 prom act 3.16µM*, Luc counter -2.0%, SMN2 splice enh 6.8%, ELG1 genotox inconclusive, FLuc modulator 2.13µM* and Rab9 promoter act 3.98µM*.
Screening Cc1ccc(/C=C2/NC(=O)N(Cc3ccccc3)C2=O)o1 returned NPC1 prom act -0.3%, Luc counter -2.9%, SMN2 splice enh 10.2%, ELG1 genotox -0.7%, FLuc modulator -17.1% and Rab9 promoter act 2.1%.
For Cc1ccc(Cn2c(SCC(=O)NCc3ccccc3)nc3ccsc3c2=O)cc1 the results were FLuc modulator 2.5%.
Screening N#CCC(=O)N1CC2(CC(c3cccc(NC(=O)COc4ccc(Cl)cc4)c3)=NO2)C[C@@H]1C(N)=O (some centres not stated) returned NPC1 prom act -4.1%, ELG1 genotox 0.1%, FLuc modulator 15.1µM* and Rab9 promoter act -6.9%.
Screening CC[C@H]1[C@@H]2C=C[C@@H]3[C@H]4C/C=C\C(=O)NCCC[C@@H]5NC(=O)C(=C5O)C(=O)CC[C@@H]4C[C@@H]3[C@H]2C[C@H]1C returned SMN2 splice enh -68.4%.
For Cc1ccc2nc(-c3c[nH]c4ccccc34)c(Nc3ccccc3C)n2c1 the results were SMN2 splice enh inconclusive and FLuc modulator -1.5%.
COc1cccc(C(=O)N/N=C/C(Br)=C/c2ccccc2)c1 was read as NPC1 prom act 1.2%, Luc counter -10.6%, SMN2 splice enh 22.7%, ELG1 genotox 17.7%, FLuc modulator 10.7µM* and Rab9 promoter act 13.3%.
For COc1cccc(NC(=O)c2oc3ccccc3c2NC(=O)C(C)(C)C)c1 the results were NPC1 prom act 0.6%, Luc counter 3.1%, SMN2 splice enh -15.5%, ELG1 genotox -6.8%, FLuc modulator -0.1% and Rab9 promoter act -3.4%.
For CN(Cc1ccccc1)c1ncnc2sccc12 the results were NPC1 prom act -6.6%, ELG1 genotox -5.0%, FLuc modulator 3.5% and Rab9 promoter act -11.4%.
For O=c1c2ccccc2cnn1-c1ccc2ccccc2c1 the results were NPC1 prom act 1.41µM*, Luc counter -28.7%, SMN2 splice enh 5.01µM*, ELG1 genotox inconclusive, FLuc modulator 1.2µM* and Rab9 promoter act 1.78µM*.
`Cn1c(SCC(=O)N2CCOCC2)nnc1-c1cccc(NC(=O)c2ccccc2F)c1` gave NPC1 prom act -0.8%, Luc counter -2.2%, SMN2 splice enh 10.0%, ELG1 genotox 2.0%, FLuc modulator 1.3% and Rab9 promoter act -1.2%.
For COc1cc(N2CN=c3s/c(=C\c4ccccn4)c(=O)n3C2)cc(OC)c1OC the results were NPC1 prom act 5.7%, Luc counter -7.5%, SMN2 splice enh inconclusive, ELG1 genotox 1.7%, FLuc modulator -8.1% and Rab9 promoter act -2.4%.
Screening O=C(Nc1ccc(Oc2cccnc2)cc1)c1ccccc1F returned NPC1 prom act inconclusive, Luc counter -3.6%, SMN2 splice enh -1.3%, ELG1 genotox 3.1%, FLuc modulator 12µM* and Rab9 promoter act 2.82µM*.
For Cc1ccc(-c2nnc(NC(=O)C3=COCCO3)o2)c(C)c1 the results were NPC1 prom act 18.7%, ELG1 genotox 7.9%, FLuc modulator 15.1µM* and Rab9 promoter act 11.2%.
For COc1ccc(Cl)cc1NC(=O)CN(C)C(=O)c1ccc2c(c1)OCCO2 the results were NPC1 prom act -0.2%, ELG1 genotox -1.9%, FLuc modulator -2.7% and Rab9 promoter act -1.2%.
Screening CC(=O)Nc1ccc(S(=O)(=O)Nc2cccc(-c3cn4c(n3)SCC4)c2)cc1 returned NPC1 prom act 0.8%, Luc counter 1.1%, SMN2 splice enh -30.2%, ELG1 genotox 0.4%, FLuc modulator 3.6% and Rab9 promoter act -9.3%.
`CN(C(=O)c1cc2ccccc2cc1O)C1CCCCC1` gave NPC1 prom act -7.0%, ELG1 genotox 9.2%, FLuc modulator -11.6% and Rab9 promoter act 4.6%.
`COc1cc2oc(-c3ccc(O)cc3)cc(=O)c2c(OC)c1O` gave NPC1 prom act -2.2%, ELG1 genotox 16.4µM*, FLuc modulator 23.9µM* and Rab9 promoter act 1.3%.
COc1ccc(-c2csc(Nc3cccc(C)n3)n2)cc1C was read as NPC1 prom act 2.24µM*, ELG1 genotox inconclusive, FLuc modulator 3.38µM* and Rab9 promoter act 1.58µM*.
For O=C(COC(=O)c1ccccc1F)Nc1ccc2c(c1)OCCO2 the results were NPC1 prom act 0.7%, ELG1 genotox 5.4%, FLuc modulator 0.477µM* and Rab9 promoter act -3.8%.
COc1ccc(NC(=O)c2ccc3nc(C)sc3c2)cc1 was read as NPC1 prom act 1µM*, ELG1 genotox inconclusive, FLuc modulator inconclusive and Rab9 promoter act 1µM*.
For O=C(O)CSCc1cccc2ccccc12 the results were Luc counter 0.2%[7.66 µM] and SMN2 splice enh -5.7%[9.22 µM].
For CCC(O)c1cc2c(cc1NC(=O)c1ccccc1F)OCCO2 (configuration not stated) the results were FLuc modulator -7.2%.
`c1ccc(C2Nc3ccccc3-c3nc4ccccc4n32)nc1` (configuration not stated) gave NPC1 prom act -5.8%, Luc counter -0.7%, SMN2 splice enh -8.1%, ELG1 genotox 1.5%, FLuc modulator inconclusive and Rab9 promoter act -1.0%.

Screens: PubChem BioAssay, National Center for Advancing Translational Sciences (NCATS)
